Assay outcomes deposited in PubChem by Broad Institute.
Pf Dd2 inh – P. falciparum Dd2 growth inhibition; SYBR Green, 72 h; active compounds read low; activity change, % at 10 µM; 2.3% of 94,000 active; in the data active = activity change below about -80%
T cruzi growth-1 – inhibitors of T. cruzi proliferation. AID 624255. T. cruzi beta-gal in NIH3T3, GalScreen luminescence, 90 h. inhibition, % at 8.34 µM. 5.9% of 77,000 active;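 active = mean inhibition above about 93%, with at least 55% of replicates each passing it, limit read from the data, passing the limit was not always enough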
C diff growth – C. difficile growth inhibition; Clostridium difficile clinical isolate growth, OD600, 24 h; active compounds read low; growth activity, negative = inhibition, % at 16 µg/mL (by protocol); 0.25% of 86,000 active; AID 1259249;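 active = mean growth activity at or below -80% and every replicate also at or below -80%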;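 also: 0% = DMSO wells and -100% = levofloxacin 16 µg/mL wells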
T cruzi growth-2 – blocks T. cruzi growth in NIH3T3 host cells; 72% of 5,600 active; inhibition, % at 8.35 µM; T. cruzi beta-gal in NIH3T3, GalScreen luminescence, 90 h; shares compounds with T cruzi growth-1;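 active = mean replicate inhibition above about 95% and at least 55% of replicates individually reaching it, limit read from the data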
T cruzi growth-3 – inhibitors of T. cruzi proliferation; AID 651740; inhibition, % at 2.09 µM; T. cruzi beta-gal in NIH3T3, GalScreen luminescence, 90 h; shares compounds with T cruzi growth-1; 21% of 5,600 active;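 active = mean inhibition above about 95%, with at least 55% of replicates also reaching it, limit read from the data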;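 also: plate controls were neutral control median for no effect and positive control median for full effect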
3T3 cytotox – kills mouse NIH/3T3 fibroblasts. shares compounds with T cruzi growth-1. cytotoxicity (signal decrease), % at 8.35 µM. 14% of 5,600 active. NIH/3T3 viability, CellTiter-Glo ATP luminescence, 90 h;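 active = mean signal decrease across replicates above about 35% based on untreated-well scatter, with enough replicates individually passing, limit read from the data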;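 also: 0% = median of neutral control wells and 100% = median of positive control wells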
3T3 cytotox 2 – NIH/3T3 (mouse) viability loss; shares compounds with T cruzi growth-1; NIH/3T3 viability, CellTiter-Glo ATP luminescence, 90 h; inhibition, % at 24.9 µM; 56% of 5,600 active;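 active = mean loss of cell viability signal at or above a set limit, and enough replicates individually reaching it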;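 also: 0% = median of neutral control wells and 100% = median of positive control wells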
The depositor's hits bear a star. In the library only some 6.7% were active in any assay of this set; here they are far more common.

O=C(Cc1ccccc1)N1CCCCN2[C@H](CO)[C@@H](c3ccc(-c4ccccc4)cc3)[C@@H]2C1 was read as Pf Dd2 inh 15, T cruzi growth-1 31 and C diff growth 50.
For O=C(O)[C@H]1[C@H](CO)[C@H]2Cn3c(ccc(-c4cccc(F)c4)c3=O)[C@@H]1N2CCc1ccccc1 the results were Pf Dd2 inh -8, T cruzi growth-1 10 and C diff growth -3.
Screening COc1ccc(-c2ccc([C@@H]3[C@H](CO)N4CCCCN(C(=O)Cc5ccncc5)C[C@@H]34)cc2)cc1 returned Pf Dd2 inh -15, T cruzi growth-1 99*, C diff growth -4, T cruzi growth-2 98*, T cruzi growth-3 62, 3T3 cytotox 1 and 3T3 cytotox 2 29*.
Screening COC(=O)[C@@H]1[C@@H](CO)[C@@H]2Cn3c(ccc(-c4ccccc4)c3=O)[C@H]1N2CC1CC1 returned Pf Dd2 inh 6, T cruzi growth-1 15 and C diff growth 5.
For COC(=O)[C@H]1[C@H](CO)[C@H]2Cn3c(ccc(/C=C/c4ccccc4)c3=O)[C@@H]1N2C(=O)C1CCC1 the results were Pf Dd2 inh -1, T cruzi growth-1 19 and C diff growth 3.
COc1ccc(-c2ccc([C@H]3[C@H]4CN(C(=O)Cc5ccccc5)CCCCN4[C@H]3CO)cc2)cc1 was read as Pf Dd2 inh -41, T cruzi growth-1 74 and C diff growth 6.
Screening COc1ccc(C#Cc2ccc([C@@H]3[C@H]4CN(C(=O)Cc5ccncc5)CCCCN4[C@H]3CO)cc2)cc1 returned Pf Dd2 inh -59, T cruzi growth-1 106*, C diff growth 49, T cruzi growth-2 92, T cruzi growth-3 73, 3T3 cytotox 28 and 3T3 cytotox 2 100*.
`COC(=O)[C@H]1[C@H](CO)[C@H]2Cn3c(ccc(-c4ccccc4F)c3=O)[C@@H]1N2C(=O)C1CC1` gave Pf Dd2 inh 27, T cruzi growth-1 -18 and C diff growth -5.
For COC(=O)[C@@H]1[C@@H](CO)[C@@H]2Cn3c(ccc(C4=CCCCC4)c3=O)[C@H]1N2C(=O)CC1CC1 the results were Pf Dd2 inh -1, T cruzi growth-1 33 and C diff growth -3.
For O=C(Cc1ccccn1)N1CCCCN2[C@H](CO)[C@H](c3ccc(C#Cc4ccccc4)cc3)[C@@H]2C1 the results were Pf Dd2 inh -71, T cruzi growth-1 116*, C diff growth -18, T cruzi growth-2 109*, T cruzi growth-3 70, 3T3 cytotox 36* and 3T3 cytotox 2 46*.
For COc1cccc(-c2ccc([C@@H]3[C@H]4CN(C(=O)Cc5ccncc5)CCCCN4[C@H]3CO)cc2)c1 the results were Pf Dd2 inh -10, T cruzi growth-1 114*, C diff growth -5, T cruzi growth-2 94, T cruzi growth-3 26, 3T3 cytotox 7 and 3T3 cytotox 2 28.
For CCCC#Cc1ccc([C@@H]2[C@H](CO)N3CCCCN(C(=O)Cc4ccccn4)C[C@@H]23)cc1 the results were Pf Dd2 inh -51, T cruzi growth-1 55 and C diff growth -6.
`O=C(NC[C@H]1CC[C@H]2[C@H](CN2Cc2cccnc2)O1)C1CC1` gave Pf Dd2 inh 44 and C diff growth -6.
COC(=O)[C@H]1[C@H](CO)[C@H]2Cn3c(ccc(-c4ccccc4)c3=O)[C@@H]1N2CC1CCOCC1 was read as Pf Dd2 inh 11, T cruzi growth-1 -22 and C diff growth -6.
COc1cccc(-c2ccc3n(c2=O)C[C@@H]2[C@@H](CO)[C@H](C(=O)O)[C@H]3N2Cc2ccccc2F)c1 was read as T cruzi growth-1 64.
COc1ccc(C#Cc2ccc([C@H]3[C@@H](CO)N4CCCCN(C(=O)Cc5ccncc5)C[C@H]34)cc2)cc1 was read as Pf Dd2 inh -69, T cruzi growth-1 109*, C diff growth 0, T cruzi growth-2 108*, T cruzi growth-3 86, 3T3 cytotox 23 and 3T3 cytotox 2 106*.
N#Cc1cccc(-c2ccc([C@@H]3[C@@H](CO)N4CCCCN(C(=O)Cc5ccncc5)C[C@H]34)cc2)c1 was read as Pf Dd2 inh -16, T cruzi growth-1 108*, C diff growth 5, T cruzi growth-2 52, T cruzi growth-3 -8, 3T3 cytotox 14 and 3T3 cytotox 2 37*.
Screening COC(=O)[C@@H]1[C@@H](CO)[C@@H]2Cn3c(ccc(-c4ccccc4)c3=O)[C@H]1N2CC1CCCC1 returned Pf Dd2 inh -14 and C diff growth -13.
For O=C(O)[C@@H]1[C@@H](CO)[C@@H]2Cn3c(ccc(-c4ccccc4)c3=O)[C@H]1N2CC1CCCCC1 the results were Pf Dd2 inh 8, T cruzi growth-1 97*, C diff growth 0, T cruzi growth-2 -17, T cruzi growth-3 8, 3T3 cytotox -21 and 3T3 cytotox 2 -6.
`COc1ccc(-c2ccc([C@@H]3[C@@H](CO)N4CCCCN(C(=O)Cc5ccccc5)C[C@H]34)cc2)cc1` gave Pf Dd2 inh -79, T cruzi growth-1 inconclusive, C diff growth 1, T cruzi growth-2 97*, T cruzi growth-3 55, 3T3 cytotox 32 and 3T3 cytotox 2 105*.
Screening COC(=O)[C@@H]1[C@@H](CO)[C@@H]2Cn3c(ccc(C4=CCCCC4)c3=O)[C@H]1N2CCc1ccccc1 returned Pf Dd2 inh 3, T cruzi growth-1 47 and C diff growth 1.
Screening COC(=O)[C@H]1[C@H](CO)[C@H]2Cn3c(ccc(/C=C/c4ccccc4)c3=O)[C@@H]1N2Cc1ccccc1F returned T cruzi growth-1 -11 and C diff growth -3.
Screening N#Cc1cccc(-c2ccc([C@H]3[C@H](CO)N4CCCCN(C(=O)Cc5cccnc5)C[C@@H]34)cc2)c1 returned Pf Dd2 inh -7, T cruzi growth-1 109*, C diff growth 0, T cruzi growth-2 103*, T cruzi growth-3 57, 3T3 cytotox 17 and 3T3 cytotox 2 55*.
Screening CC=Cc1ccc2n(c1=O)C[C@@H]1[C@@H](CO)[C@H](C(=O)O)[C@H]2N1S(=O)(=O)c1ccccc1F (mixture of isomers) returned T cruzi growth-1 -30 and C diff growth -1.
N#Cc1ccc(-c2ccc([C@@H]3[C@@H](CO)N4CCCCN(C(=O)Cc5ccccc5)C[C@H]34)cc2)cc1 was read as Pf Dd2 inh 18, T cruzi growth-1 42 and C diff growth 1.
COc1ccc(C#Cc2ccc([C@H]3[C@H]4CN(C(=O)Cc5ccncc5)CCCCN4[C@H]3CO)cc2)cc1 was read as Pf Dd2 inh -64, T cruzi growth-1 107*, C diff growth 0, T cruzi growth-2 98*, T cruzi growth-3 -82, 3T3 cytotox 77* and 3T3 cytotox 2 98*.
